Active and inactive are the calls of the source.

Assay [1] has as its system Plasmodium falciparum Sir2 (PF13_0152, Sir2A). Description: Plasmodium falciparum Sir2A binding compounds – biochemical, small-molecule microarray, 635 nm fluorescence, primary screen (AID 1098).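 Also: score merges spot fluorescence intensity with its signal-to-noise ratio.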 To be noted: fluorescence 635 nm, higher = more signal.
A short description of assay [2]: probe aDKK1 binding to arrayed compounds – biochemical, biotinylated probe, 635/667 nm fluorescence, primary screen (AID 1099).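 Also: score merges 667nm spot fluorescence with signal to noise across triplicate slides.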 To be noted: small-molecule microarray, higher = more signal.
Assay [3] in a line: probe aCHRDL2 binding to arrayed compounds – biochemical, biotinylated probe, 635/667 nm fluorescence, primary screen (AID 1100). As to conditions: small-molecule microarray, higher = more signal.
Assay [4] can be described thus: change in splice reporter luminescence, either direction, cell-based, HEK293, spliceosome inhibition project, primary screen (AID 1101).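 Also: HEK293 cells carrying a splicing-competent luciferase reporter gene; test concentration not given here.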 To be noted: HEK293 splicing luciferase reporter, 24 h, higher = more signal, called active from +8 up or from −8 down.
For assay [5], the target named is Fibroblast growth factor 10 (Homo sapiens) (UniProt O15520). Description: compounds binding fibroblast growth factor 10 – biochemical, small-molecule microarray, 635 nm fluorescence, primary screen (AID 1102). To be noted: FGF10 binding, fluorescence 635 nm, higher = more signal.
Assay [6] relates to glycogen synthase kinase-3 (GSK3A per assay name; protocol says GSK3B). Description: compounds binding glycogen synthase kinase-3 – biochemical, small-molecule microarray, 635 nm fluorescence, GSK3A, primary screen (AID 1103). Also: the record names both GSK3A and GSK3B. As to conditions: fluorescence 635 nm, higher = more signal.
Assay [7] has as its target Epidermal growth factor receptor (Homo sapiens) (UniProt P00533). The assay is described as follows: compounds binding epidermal growth factor receptor – biochemical, small-molecule microarray, 635 nm fluorescence, primary screen (AID 1104).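 Also: score merges 667 nm emission intensity with spot signal to noise over triplicate slides.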 To be noted: EGFR binding, higher = more signal.
Assay [8] has as its target Follistatin-related protein 3 (Homo sapiens) (UniProt O95633). The assay is described as follows: compounds binding follistatin-related protein 3 – biochemical, small-molecule microarray, 635 nm fluorescence, primary screen (AID 1105).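 Also: score merges emission near 667 nm and signal to noise per printed spot across three slides.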 To be noted: FSTL3 binding, higher = more signal.
For assay [9], the target named is Dickkopf-related protein 1 (Homo sapiens) (UniProt O94907). Description: small molecules binding DKK1 protein – biochemical, small-molecule microarray, 635 nm fluorescence scan, primary screen (AID 1106).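 Also: score merges emission near 667 nm with signal to noise over three replicate slides.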 As to conditions: higher = more signal.
Assay [10] deals with Inhibin beta A chain (activin A). The assay is described as follows: small molecules binding activin A – biochemical, small-molecule microarray, 635 nm fluorescence scan, primary screen (AID 1107).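 Also: mouse activin A protein probed at 4.33 µg/mL on printed slides; score merges bound-protein fluorescence near 667 nm with spot signal-to-noise.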 As to conditions: INHBA, higher = more signal.
The test system of assay [11] is Human papillomavirus type 1a protein E7 (residues 44-93). Description: small molecules binding HPV E7 44-93 – biochemical, small-molecule microarray, residues 44-93, 635 nm fluorescence, primary screen (AID 1108).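 Also: E7 fragment applied at 1 µg/mL in TBST for 1 h at 4 C; score combines spot fluorescence with its signal to noise ratio.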 To be noted: fluorescence 635 nm, higher = more signal.
Assay [12] is described as follows: hepatitis C replication reporter changes, two-sided – Huh7 cells, luciferase reporter, HCV replication inhibitor project, primary screen (AID 1109).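 Also: huh7 hepatoma cells harbouring a luciferase neomycin HCV replicon reporter; luciferase luminescence as measure of HCV replicon replication; test concentration not given here.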 To be noted: Huh7 HCV replicon luciferase reporter, 48 h; higher = more signal.
The target in assay [13] is Left-right determination factor 2 (Homo sapiens) (UniProt O00292). The assay is described as follows: small molecules binding LEFTY2 protein – biochemical, small-molecule microarray, 635 nm fluorescence scan, primary screen (AID 1110). As to conditions: higher = more signal.
Assay [14] addresses Calmodulin-1 (Homo sapiens) (UniProt P0DP23). The assay is described as follows: small molecules binding calmodulin-1 with EGTA – biochemical, small-molecule microarray, Cy5-labelled CALM1, profiling panel (AID 1111).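 Also: labelled calmodulin applied in Tris saline Tween buffer holding calcium plus EGTA and DTT.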 As to conditions: Cy5-CALM1 binding fluorescence, higher = more signal.
For assay [15] the target is unchanged. Description: small molecules binding Ca-loaded calmodulin-1 – biochemical, small-molecule microarray, Cy5-labelled CALM1, plus calcium, artefact control for SMM control-protein annotation, profiling panel (AID 1112).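 Also: score merges spot fluorescence with signal to noise from triplicate slides.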 As to conditions: Cy5-CALM1 binding fluorescence, higher = more signal.
The nature of assay [16]: probe aWnt5a binding to arrayed compounds – biochemical, biotinylated probe, 635/667 nm fluorescence, primary screen (AID 1113).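 Also: score merges 667 nm fluorescence intensity with signal-to-noise per printed feature.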 To be noted: small-molecule microarray, higher = more signal.
Assay [17] is described as follows: probe aShh binding to arrayed compounds – biochemical, biotinylated probe, 635/667 nm fluorescence, primary screen (AID 1114).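 Also: probe is biotin-labelled aShh protein from a stem cell growth factor screen; measures binding of labelled protein to compounds printed on the slide; score merges feature fluorescence at 667 nm with signal-to-noise.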 To be noted: small-molecule microarray, higher = more signal.
Assay [18] in a line: probe aNog binding to arrayed compounds – biochemical, biotinylated probe, 635/667 nm fluorescence, primary screen (AID 1115).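 Also: probe is biotinylated aNog protein used at 0.15 µg/mL for 1 h at 4 C; z-score combines 667 nm fluorescence of each spot with its signal to noise.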 As to conditions: small-molecule microarray, higher = more signal.
The target in assay [19] is Torsin-1A-interacting protein 1 (Homo sapiens) (UniProt Q5JTV8). Description: compound microarray binding of lysate hLAP1 – cell lysate, small-molecule microarray, COS7 lysate, 635/667 nm fluorescence, primary screen (AID 1116). As to conditions: 635 nm fluorescence, higher = more signal.
For assay [20], the target named is Alpha-bungarotoxin (Bungarus multicinctus) (UniProt P60615). The assay is described as follows: compounds binding labelled alpha-BTX control protein – biochemical, small-molecule microarray, Alexa647 label, 635/667 nm fluorescence, artefact control for SMM control protein annotation, profiling panel (AID 1117). As to conditions: alpha-BTX-A647 binding fluorescence, higher = more signal.
Chain of Alpha-bungarotoxin (Bungarus multicinctus) (P60615 whole entry, looked up): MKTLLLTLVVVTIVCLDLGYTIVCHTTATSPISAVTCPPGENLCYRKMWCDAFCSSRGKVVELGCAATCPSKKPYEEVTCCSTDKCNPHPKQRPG

Chain of Dickkopf-related protein 1 (Homo sapiens) (O94907 whole entry, looked up): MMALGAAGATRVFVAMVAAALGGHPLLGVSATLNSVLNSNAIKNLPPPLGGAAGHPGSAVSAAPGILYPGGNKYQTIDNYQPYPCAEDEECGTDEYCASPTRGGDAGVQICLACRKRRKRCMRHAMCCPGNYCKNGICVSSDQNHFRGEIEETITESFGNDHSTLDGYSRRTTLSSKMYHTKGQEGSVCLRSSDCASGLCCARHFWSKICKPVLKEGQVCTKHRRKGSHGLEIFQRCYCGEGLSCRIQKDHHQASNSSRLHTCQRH
Chain of Epidermal growth factor receptor (Homo sapiens) (P00533 whole entry, looked up): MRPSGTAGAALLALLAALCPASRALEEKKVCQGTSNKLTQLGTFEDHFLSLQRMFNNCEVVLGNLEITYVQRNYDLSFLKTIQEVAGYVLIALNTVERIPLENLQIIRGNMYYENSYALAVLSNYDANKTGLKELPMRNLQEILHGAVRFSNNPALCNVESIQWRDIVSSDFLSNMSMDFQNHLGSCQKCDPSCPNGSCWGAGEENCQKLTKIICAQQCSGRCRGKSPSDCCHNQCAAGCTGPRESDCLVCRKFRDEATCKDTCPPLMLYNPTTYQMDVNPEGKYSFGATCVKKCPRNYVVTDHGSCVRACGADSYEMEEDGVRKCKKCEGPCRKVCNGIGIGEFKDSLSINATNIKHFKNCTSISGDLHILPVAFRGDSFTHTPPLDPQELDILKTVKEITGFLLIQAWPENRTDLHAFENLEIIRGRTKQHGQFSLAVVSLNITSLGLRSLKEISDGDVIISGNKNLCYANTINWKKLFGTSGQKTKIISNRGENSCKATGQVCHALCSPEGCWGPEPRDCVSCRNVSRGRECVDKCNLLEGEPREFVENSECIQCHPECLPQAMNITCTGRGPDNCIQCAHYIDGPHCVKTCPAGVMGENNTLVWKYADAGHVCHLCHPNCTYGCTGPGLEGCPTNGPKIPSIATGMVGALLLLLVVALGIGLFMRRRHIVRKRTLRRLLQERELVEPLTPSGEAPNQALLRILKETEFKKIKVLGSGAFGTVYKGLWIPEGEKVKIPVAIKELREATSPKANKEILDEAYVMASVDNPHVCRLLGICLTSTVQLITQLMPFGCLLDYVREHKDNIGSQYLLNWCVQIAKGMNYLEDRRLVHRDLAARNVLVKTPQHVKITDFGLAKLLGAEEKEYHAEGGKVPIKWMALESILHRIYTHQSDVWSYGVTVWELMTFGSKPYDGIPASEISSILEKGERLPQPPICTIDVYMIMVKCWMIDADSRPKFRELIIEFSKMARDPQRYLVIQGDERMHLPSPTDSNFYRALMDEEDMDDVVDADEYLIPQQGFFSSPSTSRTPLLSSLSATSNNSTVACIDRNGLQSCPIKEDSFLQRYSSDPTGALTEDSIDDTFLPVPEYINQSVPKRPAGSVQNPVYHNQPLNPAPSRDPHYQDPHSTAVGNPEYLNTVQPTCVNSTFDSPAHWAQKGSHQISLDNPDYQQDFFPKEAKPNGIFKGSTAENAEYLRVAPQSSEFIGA
Chain of Fibroblast growth factor 10 (Homo sapiens) (O15520 whole entry, looked up): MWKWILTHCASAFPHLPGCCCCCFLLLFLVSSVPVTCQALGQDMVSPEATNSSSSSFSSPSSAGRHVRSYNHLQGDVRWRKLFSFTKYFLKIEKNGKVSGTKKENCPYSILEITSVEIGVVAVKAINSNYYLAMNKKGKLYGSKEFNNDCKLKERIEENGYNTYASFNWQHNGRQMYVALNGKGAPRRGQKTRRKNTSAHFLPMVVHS
Chain of Torsin-1A-interacting protein 1 (Homo sapiens) (Q5JTV8 whole entry, looked up): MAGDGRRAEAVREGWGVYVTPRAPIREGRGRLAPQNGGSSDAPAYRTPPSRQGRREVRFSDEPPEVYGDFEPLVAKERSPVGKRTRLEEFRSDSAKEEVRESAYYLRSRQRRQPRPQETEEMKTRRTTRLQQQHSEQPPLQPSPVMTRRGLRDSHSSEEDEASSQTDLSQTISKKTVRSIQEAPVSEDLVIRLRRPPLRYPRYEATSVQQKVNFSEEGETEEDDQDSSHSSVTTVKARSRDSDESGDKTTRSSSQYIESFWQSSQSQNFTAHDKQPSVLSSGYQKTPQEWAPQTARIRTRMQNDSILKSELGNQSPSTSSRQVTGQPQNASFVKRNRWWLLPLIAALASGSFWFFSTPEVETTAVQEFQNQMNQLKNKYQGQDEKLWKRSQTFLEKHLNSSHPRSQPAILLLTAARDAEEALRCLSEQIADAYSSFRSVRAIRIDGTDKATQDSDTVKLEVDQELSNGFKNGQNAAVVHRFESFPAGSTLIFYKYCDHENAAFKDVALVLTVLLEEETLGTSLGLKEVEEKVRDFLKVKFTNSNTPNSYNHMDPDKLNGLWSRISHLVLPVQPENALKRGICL
Chain of Left-right determination factor 2 (Homo sapiens) (O00292 whole entry, looked up): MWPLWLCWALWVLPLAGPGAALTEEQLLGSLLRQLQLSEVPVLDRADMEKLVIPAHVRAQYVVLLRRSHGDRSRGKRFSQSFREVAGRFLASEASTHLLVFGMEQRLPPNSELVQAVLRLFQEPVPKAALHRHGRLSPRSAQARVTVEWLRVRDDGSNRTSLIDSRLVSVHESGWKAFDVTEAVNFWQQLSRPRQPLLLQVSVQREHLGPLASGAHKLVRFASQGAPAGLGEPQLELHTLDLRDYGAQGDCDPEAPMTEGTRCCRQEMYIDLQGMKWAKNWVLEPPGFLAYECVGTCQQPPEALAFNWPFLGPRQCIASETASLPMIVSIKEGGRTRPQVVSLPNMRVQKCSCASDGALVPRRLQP
Chain of Follistatin-related protein 3 (Homo sapiens) (O95633 whole entry, looked up): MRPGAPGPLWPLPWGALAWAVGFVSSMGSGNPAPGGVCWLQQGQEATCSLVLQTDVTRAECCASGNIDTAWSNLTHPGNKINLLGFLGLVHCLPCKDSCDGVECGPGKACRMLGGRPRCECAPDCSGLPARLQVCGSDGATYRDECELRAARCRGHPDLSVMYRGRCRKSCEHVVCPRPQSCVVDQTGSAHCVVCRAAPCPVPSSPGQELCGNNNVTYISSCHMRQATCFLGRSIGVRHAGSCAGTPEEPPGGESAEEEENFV

On to `N#Cc1ccc(NN2C(C(O)c3cccs3)C=CC3C(=O)N(c4ccccc4)C(=O)C32)cc1` (stereo not given), for which the composite z-score was 0.15 in assay [1]; -0.0705 in assay [2]; -0.25 in assay [3]; 1.18 in assay [5]; 0.349 in assay [6]; 0.55 in [7]. Also, the composite z-score in assay [8] was 0.642; in assay [9], -0.271; in assay [10], 0.207; in assay [11], 0.809; in assay [13], 0.268; in assay [14], 0.41. In addition, the composite z-score is 0.314 in assay [15]; 0.0709 in assay [16]; -0.0977 in [17]; 1.43 in assay [18]; 1.52 in assay [19]; 0.122 in assay [20]. The results for the z-score in assay [4] and in assay [12] were -0.626 (inactive) and -0.0582, respectively.
Consider `[N-]=[N+]=NCc1ccccc1C[C@]1(C(=O)NCC(O)CO)N=C(c2ccc(OCCCO)cc2)O[C@H]1c1ccccc1N=[N+]=[N-]` (stereo not given in full), for which the composite z-score is 0.3 in assay [1]; 1.38 in assay [2]; 1.1 in assay [3]; 0.0684 in assay [5]; 0.091 in assay [6]; -0.166 in assay [7]. For the same molecule, the composite z-score is -0.318 in assay [8]; -0.894 in assay [9]; 0.967 in assay [10]; 1.38 in assay [11]; -1.22 in assay [13]; 1.03 in assay [14]. In addition, the composite z-score in assay [15] is 1.04; in [16], 0.0633; in assay [17], 0.14; in assay [18], 1.18; in assay [19], 1.4; in assay [20] it was 1.75. Moreover, the z-score is -1.58 (inactive) in assay [4] and -1.47 in [12].
For `N#Cc1ccc(NN2C(C(O)C3CCCCC3)C=CC3C(=O)N(c4ccccc4)C(=O)C32)cc1` (stereo not given), the composite z-score was 0.908 in assay [1]; 0.458 in [2]; 0.811 in assay [3]; 1.09 in assay [5]; 1.3 in assay [6]; -0.0355 in assay [7]. The composite z-score is 1.28 in [8]; -0.547 in [9]; 0.249 in assay [10]; 1.48 in assay [11]; 0.0137 in [13]; 1.82 in [14]. Also, the composite z-score was 0.779 in assay [15]; 0.0859 in [16]; 0.294 in assay [17]; 1.32 in assay [18]; -0.102 in assay [19]; 1.09 in [20]. The results for the z-score in assay [4] and in [12] were 1.23 (inactive) and -0.785, respectively.
As to `Cc1ccc(S[C@]2(C(=O)NCCN3CCOCC3)CC(=O)N(Cc3cc(C(F)(F)F)cc(C(F)(F)F)c3)[C@@H]2c2ccc(CO)cc2I)cc1`, the composite z-score is 1.4 in assay [1]; 0.104 in [2]; 0.868 in assay [3]; -0.743 in assay [5]; -0.799 in [6]; -0.981 in assay [7]. Also, the composite z-score is -0.492 in assay [8]; -1.34 in assay [9]; 0.551 in assay [10]; 0.105 in assay [11]; -1.45 in [13]; -0.452 in assay [14]. The composite z-score was 0.492 in [15]; -0.176 in assay [16]; -0.331 in assay [17]; -0.389 in assay [18]; -0.604 in assay [19]; -0.306 in [20]. Also, the z-score in [4] is -2.04 (inactive); in assay [12], -1.59.
Regarding `O=C1C=CC(=O)[C@@H]2CC(COc3ccccc3)=C3[C@@H](CCc4ccccc4)OB(O)C[C@@H]3[C@H]12`, the composite z-score in assay [1] is 0.403; in assay [2] it was -0.339; in assay [3], -0.523; in assay [5] it was 0.545; in assay [6], 0.34; in [7], 0.515. In addition, the composite z-score in assay [8] was 0.887; in [9], 1.07; in assay [10] it was 0.72; in [11] it was 0.23; in assay [13], 0.41; in [14], -0.413. The composite z-score in assay [15] was -1.09; in [16], -0.0819; in [17] it was 0.0121; in assay [18] it was -0.175; in [19], 0.0342; in [20] it was 0.361. The z-score in assay [4] was 2.04 (inactive); in assay [12] it was -1.64.
With `COCCOC(=O)N1C(=O)[C@@]2(c3cc(C#CC4(O)CCCCCC4)ccc31)[C@H](C(=O)N1CCCCCCC1)[C@H]1C(=O)O[C@H](c3ccccc3)[C@H](c3ccccc3)N1[C@@H]2c1ccccc1OCCO`, the composite z-score in assay [1] came out at 1.6; in assay [2], 1.56; in assay [3], 1.44; in assay [5], 0.933; in [6], 1.32; in assay [7] it was 0.75. Moreover, the composite z-score in assay [8] is 1.46; in assay [9], 1.18; in [10] it was 1.63; in assay [11], 1.42; in assay [13], 0.487; in [14] it was 1.79. Also, the composite z-score in assay [15] amounted to 1.22; in assay [16], 0.265; in assay [17] it was 0.906; in [18], 2.36; in assay [19] it was 1.62; in assay [20] it was 1.49. In addition, the z-score is 0.0811 (inactive) in assay [4] and -1.61 in assay [12].

Values taken from PubChem BioAssay.
